The source made the active and inactive calls. Unless noted, no rule for the calls is given here.

Test [1] can be described thus: HepG2 liver cancer cell viability effects, profiling panel, resazurin fluorescence, 24 h, PK04 Diversity Set (AID 1172). Also: test concentration not given here. The following applies: higher = more signal. Background: Alamar Blue is a resazurin reagent that responds to reducing activity.
The nature of test [2]: basal S. cerevisiae growth modulation, no modifier, primary screen, OD600, strain BY4716, 24 h, basal condition (AID 1173). Particulars: OD600, 24 h, higher = more signal, called active from +8 up or from −8 down.
Test [3] is described as follows: MM1S myeloma cell viability, profiling panel, resazurin fluorescence, basal, 24 h, PK04 Diversity Set (AID 1174).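 Also: MM1S multiple myeloma cell line; test concentration not given here.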 The following applies: higher = more signal, called active from +8 up or from −8 down.
The target in test [4] is Dihydroorotate dehydrogenase (quinone), mitochondrial (Plasmodium falciparum (isolate 3D7)) (UniProt Q08210). Briefly: PfDHODH enzyme inhibitors, primary screen, biochemical, C-terminal His tag, absorbance 600 nm (AID 1175).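 Also: recombinant parasite enzyme with a five histidine tag at its C terminus; test concentration not given here.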 Particulars: DCIP absorbance 600 nm, higher = more signal, called active from +8 up or from −8 down.
Dihydroorotate dehydrogenase (quinone), mitochondrial (Plasmodium falciparum (isolate 3D7)), sequence (Q08210 whole entry, looked up): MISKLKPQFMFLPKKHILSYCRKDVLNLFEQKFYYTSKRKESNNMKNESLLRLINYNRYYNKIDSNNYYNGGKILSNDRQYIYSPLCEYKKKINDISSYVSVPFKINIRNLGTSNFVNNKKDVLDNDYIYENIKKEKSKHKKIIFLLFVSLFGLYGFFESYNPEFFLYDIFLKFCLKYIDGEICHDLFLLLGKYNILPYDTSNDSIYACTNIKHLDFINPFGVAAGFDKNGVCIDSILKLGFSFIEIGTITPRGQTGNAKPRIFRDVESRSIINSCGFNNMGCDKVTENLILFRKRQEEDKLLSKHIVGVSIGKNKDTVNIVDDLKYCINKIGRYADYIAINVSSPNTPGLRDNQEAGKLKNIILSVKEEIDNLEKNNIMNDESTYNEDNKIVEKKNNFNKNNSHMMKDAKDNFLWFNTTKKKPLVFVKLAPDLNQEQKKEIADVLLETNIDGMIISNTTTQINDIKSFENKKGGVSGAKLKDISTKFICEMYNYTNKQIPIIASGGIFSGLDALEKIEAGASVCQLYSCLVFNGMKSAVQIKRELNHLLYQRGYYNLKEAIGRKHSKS
Test [5] can be described thus: P. aeruginosa biofilm formation inhibitors, primary screen, strain PAO1, LB-PBS medium, absorbance 600 nm (AID 1176). Also: test concentration not given here. Particulars: P. aeruginosa PAO1 growth/biofilm, A600, 12 h; higher = more signal.
The nature of test [6]: S. cerevisiae RM11-1a growth modifiers, primary screen, strain RM11-1a, OD600, basal, 24 h (AID 1177).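 Also: cultures grown under basal conditions with no added stressor; test concentration not given here.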 Particulars: OD600, 24 h, higher = more signal, called active from +8 up or from −8 down.
Test [7] can be described thus: E. coli acrAB mutant growth effects, primary screen, E. coli filamentation inducers, strain DRC39, OD650, 24 h (AID 1178).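 Also: growth measured as culture turbidity by optical density at 650 nm; test concentration not given here.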 Particulars: higher = more signal, called active from +8 up or from −8 down.
The nature of test [8]: E. coli acrAB mutant growth effects, primary screen, E. coli filamentation inducers, strain DRC39, OD650, 48 h (AID 1179).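 Also: screen aims at cell division blockers that make cells filament.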 Particulars: E. coli DRC39 delta-acrAB growth, higher = more signal, called active from +8 up or from −8 down.
Test [9] in a line: RPMI8226 myeloma cell viability, profiling panel, resazurin fluorescence, basal, 24 h, PK04 Diversity Set (AID 1180).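 Also: RPMI8826 multiple myeloma cell line at 5000 cells per well; test concentration not given here.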 The following applies: higher = more signal.
Test [10] deals with E3 ubiquitin-protein ligase XIAP (Homo sapiens) (UniProt P98170). Briefly: XIAP binders, primary screen, biophysical, small-molecule microarray, fluorescence 635 nm (AID 1181).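 Also: score merges 667 nm emission and signal to noise over triplicate slides.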 The following applies: small-molecule microarray binding, higher = more signal.
E3 ubiquitin-protein ligase XIAP (Homo sapiens), sequence (P98170 whole entry, looked up): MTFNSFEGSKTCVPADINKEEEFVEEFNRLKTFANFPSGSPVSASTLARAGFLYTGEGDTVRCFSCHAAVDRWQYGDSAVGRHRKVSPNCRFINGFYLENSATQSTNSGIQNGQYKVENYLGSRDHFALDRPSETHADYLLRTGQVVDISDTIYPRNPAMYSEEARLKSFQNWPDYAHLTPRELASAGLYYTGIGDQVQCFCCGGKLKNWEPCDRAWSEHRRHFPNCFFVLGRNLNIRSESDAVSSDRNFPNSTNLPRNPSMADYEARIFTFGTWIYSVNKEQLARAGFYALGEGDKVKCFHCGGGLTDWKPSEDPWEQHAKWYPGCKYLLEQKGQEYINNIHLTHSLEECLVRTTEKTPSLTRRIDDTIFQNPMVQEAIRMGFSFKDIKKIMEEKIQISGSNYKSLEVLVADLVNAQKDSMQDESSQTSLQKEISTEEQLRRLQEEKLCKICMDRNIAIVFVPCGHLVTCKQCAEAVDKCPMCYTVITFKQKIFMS

In the case of `CN(C)C(=O)[C@]1(CCS(=O)(=O)c2ccccc2)N=C(c2ccc(OCCCO)cc2)O[C@@H]1c1ccccc1N=[N+]=[N-]`, the z-score in [1] was -0.622; in test [2], -0.0799 (inactive); in test [3], -0.99 (inactive); in test [5], 0.218 (inactive); in test [6], 0.386 (inactive); in test [7], 0.292 (inactive). Also, the z-score in test [8] is 0.393 (inactive); in test [9] it was -1.01. Also, the composite z-score in test [4] is 1.05 (inactive); in test [10], 0.273.

Take `C=CCN1C(=O)[C@@]2(O[C@@H](CCn3cc([C@H](O)c4ccccc4)nn3)[C@H]([Si](C)(C)c3ccc(OC)cc3)[C@H]2C)c2cc(N3CCC3=O)ccc21`: the z-score in test [1] was -0.721; in test [2] it was 0.869 (inactive); in test [3] it was -1.14 (inactive); in test [5], 1.25 (inactive); in test [6] it was 2.39 (inactive); in test [7] it was 0.397 (inactive). Besides, the z-score in test [8] was 0.477 (inactive); in test [9], -1.09. Further, the composite z-score in [4] is 0.936 (inactive); in test [10], -0.153.

As to `CC(C)[Si](C#CCCCC#N)(O[C@H](c1ccccc1)c1cn([C@H](CO)Cc2ccccc2)nn1)C(C)C`, the z-score in test [1] was 0.374; in test [2], -9.13 (active); in test [3] it was 0.288 (inactive); in test [5] it was 1.44 (inactive); in [6], -1.8 (inactive); in test [7] it was 0.178 (inactive). Moreover, the z-score in test [8] was 0.362 (inactive); in test [9], 0.289. Besides, the composite z-score in test [4] is -0.804 (inactive); in test [10], -0.111.

As for `COC(=O)c1c2oc(c1C(=O)OC)C(=O)N(Cc1ccccc1)Cc1cn(nn1)C[C@H](Cc1ccccc1)NC(=O)N[C@H](CO)CC2`, the z-score was 1.18 in test [1]; -1.78 (inactive) in test [2]; 0.312 (inactive) in test [3]; 0.231 (inactive) in test [5]; -1.38 (inactive) in [6]; 1.33 (inactive) in test [7]. Moreover, the values for the z-score in test [8] and in test [9] were 1.89 (inactive) and 1.16, respectively. The composite z-score in [4] was -0.519 (inactive); in [10], 0.725.

In the case of `CC1CC/C=C\[C@H]2OC34C=CCN(C(C)C)C(=O)[C@H]3N(CCCCCCO)C(=O)[C@@H]4C2C(=O)O1` (stereo not given in full), the z-score in [1] is 0.609; in test [2], -0.815 (inactive); in test [3], 0.794 (inactive); in test [5], 0.345 (inactive); in [6] it was -0.908 (inactive); in [7], 1.05 (inactive). Moreover, the z-score in test [8] was 0.864 (inactive); in test [9], 2.06. Moreover, the results for the composite z-score in [4] and in [10] were -0.36 (inactive) and 0.0914, respectively.

As for `C=C(C)[C@@H]1CC=C(C(O)C2C=CC3C(=O)N(c4ccccc4)C(=O)C3N2Nc2ccccc2F)CC1` (stereo not given in full), the z-score in [1] is -0.91; in test [2], 0.966 (inactive); in test [3], -0.773 (inactive); in test [5], 1.51 (inactive); in [6], 2.01 (inactive); in [7] it was -0.96 (inactive). The z-score in [8] is -0.829 (inactive); in test [9] it was -1.09. Moreover, the composite z-score in [4] is 1.63 (inactive); in test [10] it was 0.0806.

For `[N-]=[N+]=NCc1ccccc1C[C@]1(C(N)=O)N=C(c2ccc(OCCCO)cc2)O[C@H]1c1ccccc1`, the z-score in test [1] was 1; in test [2], -0.198 (inactive); in test [3], -0.726 (inactive); in [5], -0.786 (inactive); in test [6], 1.4 (inactive); in test [7], 0.146 (inactive). Besides, the z-score is 0.98 (inactive) in [8] and -0.581 in test [9]. The figures for the composite z-score in test [4] and in test [10] were 0.921 (inactive) and 0.1, respectively.

Regarding `COC(=O)C(CC#Cc1ccc2c(c1)[C@]1(C(=O)N2)[C@H](C(=O)N2CCN(c3ncccn3)CC2)[C@H]2C(=O)O[C@H](c3ccccc3)[C@H](c3ccccc3)N2[C@@H]1c1ccc(OCCO)cc1)C(=O)OC`, the z-score in test [1] was -0.589; in [2], 1.78 (inactive); in test [3] it was -1.45 (inactive); in test [5] it was 3.59 (inactive); in test [6], 3.84 (inactive); in test [7], 0.475 (inactive). Also, the z-score in test [8] is 1.05 (inactive); in [9] it was -0.126. Further, the results for the composite z-score in test [4] and in test [10] were -8.4 (active) and -0.039, respectively.

With `NCCCCCCNC(=O)[C@@H]1C[C@@H]2C(=O)N[C@@H](CCCCN)C(=O)N2[C@@H]1c1cccc(OCCO)c1`, the z-score was 1.1 in test [1]; 0.0813 (inactive) in [2]; 0.193 (inactive) in test [3]; -0.931 (inactive) in [5]; 0.58 (inactive) in test [6]; 0.398 (inactive) in test [7]. Besides, the results for the z-score in test [8] and in test [9] were 0.756 (inactive) and 0.685, respectively. Moreover, the composite z-score was 0.169 (inactive) in test [4] and 2.72 in test [10].

Turning to `COc1ccc(CN(C2=CC[C@@]3(C(N)=O)C(=O)C(Cl)=C(Cl)C(=O)[C@@]3(C#N)C2)S(=O)(=O)c2ccc(Br)cc2)cc1`, the z-score in [1] was -0.275; in test [2] it was -1.2 (inactive); in [3] it was -2.88 (inactive); in test [5] it was 0.481 (inactive); in [6], -0.96 (inactive); in test [7] it was 0.506 (inactive). Besides, the z-score was 0.575 (inactive) in test [8] and -1.18 in [9]. Besides, the composite z-score in test [4] is -4.12 (inactive); in test [10], 0.0937.

For the molecule `COc1cc2c(cc1O)C(C)N(Cc1ccc([N+](=O)[O-])o1)CC2` (stereo not given), the z-score in test [1] was -0.11; in test [2], -0.942 (inactive); in [3], -0.653 (inactive); in [5] it was -0.103 (inactive); in [6], -0.74 (inactive); in test [7], -1.04 (inactive). Moreover, the z-score in test [8] was -0.679 (inactive); in test [9], -0.396. The composite z-score was -0.749 (inactive) in [4] and -0.127 in test [10].

On to `CO[C@H]1O[C@H](CO)[C@@H](OC(=O)Nc2ccc3c(c2)OCO3)[C@H](OC(=O)c2cc3ccccc3[nH]2)[C@H]1OC(=O)c1cc2ccccc2[nH]1`, for which the z-score is -2.92 in [1]; -0.237 (inactive) in test [2]; -3.48 (inactive) in test [3]; 0.69 (inactive) in test [5]; -0.81 (inactive) in test [6]; 0.387 (inactive) in test [7]. For the same molecule, the z-score in test [8] is 1.42 (inactive); in test [9], -3.84. The values for the composite z-score in test [4] and in test [10] were -1.53 (inactive) and 0.151, respectively.

Turning to `O=C1O[C@@H](c2ccccc2)[C@@H](c2ccccc2)N2[C@@H](c3ccc(O)cc3)[C@]3(C(=O)Nc4ccc(C#CC5=CCCCC5)cc43)[C@@H](C(=O)NC[C@H](O)c3ccccc3)[C@H]12`, the z-score was -0.705 in test [1]; -0.593 (inactive) in test [2]; -3.09 (inactive) in test [3]; 1.6 (inactive) in test [5]; 2.43 (inactive) in test [6]; 0.0087 (inactive) in [7]. Besides, the z-score in test [8] is 0.939 (inactive); in [9] it was -6.69. The composite z-score was -0.609 (inactive) in [4] and -0.0397 in [10].
